Results taken from the supplement of paper PMC6555819.

Assays:
Test in all cases: PBM binding z-score (relative to random genomic background probes); higher = stronger binding; sequences stand for … in GC…GCGATTGACAGCGTAGAATGAAGG
[1] = tested on: FXR:RXRa (NR concentration 270 nM, RXRa partner concentration 90 nM)
How it was run: (§1)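 Ligand-free nuclear receptor dimers were bound for 1 h to custom Agilent 4×180K protein-binding microarrays. Detection used antibodies against each partner (one per run). Binding z-scores rest on regression-normalized fluorescence, with random background probes as the reference.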

[2] = tested on: LXRa:RXRa (NR concentration 270 nM, RXRa partner concentration 90 nM)
How it was run: as §1

[3] = tested on: LXRa homodimer (NR concentration 270 nM)
How it was run: as §1

[4] = tested on: LXRb:RXRa (NR concentration 270 nM, RXRa partner concentration 90 nM)
How it was run: as §1

[5] = tested on: LXRb homodimer (NR concentration 270 nM)
How it was run: as §1

[6] = tested on: PPARa:RXRa (NR concentration 270 nM, RXRa partner concentration 90 nM)
How it was run: as §1

[7] = tested on: PPARg:RXRa (NR concentration 180 nM, RXRa partner concentration 90 nM)
How it was run: as §1

[8] = tested on: PPARg:RXRa 270nM:90nM, anti-RXR (NR concentration 270 nM, RXRa partner concentration 90 nM)
How it was run: as §1

[9] = tested on: PPARg:RXRa 30nM:10nM, anti-RXR (NR concentration 30 nM, RXRa partner concentration 10 nM)
How it was run: as §1

[10] = tested on: PPARg:RXRa 90nM:30nM, anti-RXR (NR concentration 90 nM, RXRa partner concentration 30 nM)
How it was run: as §1

[11] = tested on: PPARg:RXRa DBDmut IVT, anti-RXR (DBD mutation: RXRa K156A/R161A, NR concentration 270 nM, RXRa partner concentration 90 nM)
How it was run: as §1

[12] = tested on: PPARg:RXRa IVT, anti-PPARg (NR concentration 270 nM, RXRa partner concentration 90 nM)
How it was run: as §1

[13] = tested on: PPARg DBDmut:RXRa IVT, anti-PPARg (DBD mutation: PPARg1 K132A/R137A, NR concentration 270 nM, RXRa partner concentration 90 nM)
How it was run: as §1

[14] = tested on: PPARg DBDmut IVT, anti-PPARg (DBD mutation: PPARg1 K132A/R137A, NR concentration 270 nM)
How it was run: as §1

[15] = tested on: PPARg homodimer (NR concentration 180 nM)
How it was run: as §1

[16] = tested on: PXR:RXRa (NR concentration 270 nM, RXRa partner concentration 90 nM)
How it was run: as §1

[17] = tested on: PXR homodimer (NR concentration 270 nM)
How it was run: as §1

[18] = tested on: RARa:RXR (NR concentration 270 nM, RXRa partner concentration 90 nM)
How it was run: as §1

[19] = tested on: RARa homodimer (NR concentration 270 nM)
How it was run: as §1

[20] = tested on: RARb:RXRa (NR concentration 270 nM, RXRa partner concentration 90 nM)
How it was run: as §1

Row | Sequence | PBM binding z-score [1] | PBM binding z-score [2] | PBM binding z-score [3] | PBM binding z-score [4] | PBM binding z-score [5] | PBM binding z-score [6] | PBM binding z-score [7] | PBM binding z-score [8] | PBM binding z-score [9] | PBM binding z-score [10] | PBM binding z-score [11] | PBM binding z-score [12] | PBM binding z-score [13] | PBM binding z-score [14] | PBM binding z-score [15] | PBM binding z-score [16] | PBM binding z-score [17] | PBM binding z-score [18] | PBM binding z-score [19] | PBM binding z-score [20]
1 | TAGCCTAGGTCATTCAGGGGGCAGTATAGAAAGC | 5.76 | 4.78 | 2.16 | 5.66 | 11 | 4.6 | 3.97 | 4.6 | 1.89 | 3.53 | 2.78 | 4.86 | 5.63 | 7.07 | 4.21 | 4.22 | 1.22 | 5.41 | 0.982 | 4.45
2 | CCTACTGGGGCACGAAAGGTCATTGATTCAGTGA | 4.09 | 5.15 | 4.81 | 4.57 | 0.0561 | 4.99 | 6.01 | 5.54 | 2.79 | 4.75 | 5.75 | 6.88 | 0.869 | 0.0108 | 3.09 | 5.68 | 1.16 | 5.47 | 0.333 | 4.41
3 | TCTAGTTGGTCGCGGAGGTCACACACGACGGGTA | 2.99 | 3.17 | 2.21 | 2.94 | 0.671 | 3.61 | 2.02 | 3.04 | 2.94 | 2.83 | 1.54 | 2.37 | 0.402 | 0.328 | 2.9 | 4.16 | 1.42 | 4.39 | 1.29 | 3.38
4 | ATCGAAACGTCGTGAGGTGAGTATACAGAAAGGC | -0.206 | -0.348 | -0.532 | -0.359 | -0.538 | -0.0386 | 0.851 | -0.286 | -0.051 | 0.0788 | -0.959 | 0.149 | 1.07 | -0.047 | -0.199 | -0.306 | -0.433 | 0.0512 | -0.494 | -0.0846
5 | GCTAGTGGGTCAGTAAAAGGTCACACACCGGTCG | 4.47 | 4.77 | 4.65 | 4.61 | 0.38 | 5.24 | 6.44 | 5.98 | 3.57 | 5.34 | 6.37 | 6.63 | 1.17 | 1.14 | 6.87 | 5.62 | 1.8 | 7.01 | 2.96 | 5.12
6 | CCTACGGGGCCAAGGTCATTGATCAGTCAAAGCA | 3.57 | 3.06 | 0.732 | 2.94 | -0.542 | 3.79 | 2.83 | 3.73 | 1.3 | 2.88 | 0.0794 | 1.73 | -1.66 | -0.738 | 2.31 | 3.58 | 0.818 | 3.78 | -0.181 | 3.57
7 | CAAACTAGGTCACAGAGGACAAAGTCCGTGCGTA | 4.82 | 3.84 | 1.45 | 2.96 | 0.637 | 5.52 | 9.51 | 7.79 | 5.58 | 7.51 | 8.78 | 9.01 | 7.7 | 3.32 | 4.15 | 3.52 | 2.3 | 3.22 | 1.21 | 4.54
8 | CCAACTAGGTCATTGACAGGACAGTGAATAGTAA | 4.34 | 3.06 | 0.961 | 2.18 | 0.671 | 3.92 | 5.95 | 5.66 | 2.77 | 5.03 | 7.67 | 7.49 | 1.99 | 0.953 | 1.89 | 1.68 | 0.805 | 2.23 | 1.58 | 3.77
9 | CCTAGTTGGTCAAGGTCACACATGCTATAGGTAC | 3.87 | 3.69 | 2.25 | 3.88 | 0.901 | 4.01 | 3.24 | 3.69 | 1.38 | 2.96 | 2.61 | 3.82 | 1.11 | 1.14 | 3.65 | 4.24 | 2.57 | 4.11 | 2.64 | 4.14
10 | AACGAAAGGTCGACGAGGTGAGTATACACCGTTT | 4.99 | 3.68 | 0.231 | 2.9 | 0.0317 | 4.82 | 3.19 | 3.42 | 1.02 | 2.48 | 0.793 | 1.94 | 0.978 | 0.568 | 1.32 | 2.95 | 0.578 | 3.56 | 0.305 | 3.91
11 | GATAGTTGGTCAGTAAAAGGTCACACACCGGTCG | 3.47 | 4.21 | 4.89 | 4.06 | 0.786 | 4.57 | 3.46 | 4.68 | 2.35 | 3.8 | 1 | 3.26 | 0.61 | 0.944 | 4.23 | 4.92 | 1.52 | 5.65 | 3.2 | 4.42
12 | CCTACTGGGCCATCAGGTGATTGATATCAACGTT | -0.454 | -0.704 | -0.341 | -0.438 | -0.864 | 0.426 | 1.29 | 1.63 | 0.102 | 1.27 | 3.79 | 4.34 | 0.38 | -0.0432 | -0.3 | -0.668 | -0.342 | -0.448 | -0.0417 | 0.0448
13 | TCTAGCTGGTCAAAGGTCACACACTCGAAATGCG | 5.6 | 6.17 | 3.41 | 5.31 | 0.629 | 6.34 | 10.5 | 9.37 | 9.91 | 10.1 | 2.35 | 5.48 | 0.807 | 1.12 | 4.18 | 6.12 | 0.771 | 7.74 | 2.13 | 4.89
14 | ATCGAAAGGTCGAGGAGGTGAGTATACACCGTTT | 4.46 | 3.42 | -0.194 | 2.55 | 0.629 | 4.26 | 2.8 | 3.19 | 0.595 | 2.06 | 0.255 | 1.9 | 1.49 | 0.557 | 1.47 | 2.86 | 0.184 | 3.41 | 0.666 | 3.94
